# Measured values taken from ChEMBL document CHEMBL1961873, “Compounds: GSK PKIS; Assays: Nanosyn kinase panel” (2012).
# How the values were obtained:
# [1] = target: Mitogen-activated protein kinase 3 (Homo sapiens) (UniProt P27361); details: at 1 µM;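 note: values are mean percent inhibition of MAPK3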
# [2] = target: SRSF protein kinase 3 (Homo sapiens) (UniProt Q9UPE1); details: at 0.1 µM
# [3] = target: SRSF protein kinase 3 (Homo sapiens) (UniProt Q9UPE1); details: at 1 µM
# [4] = target: Mitogen-activated protein kinase 14 (Homo sapiens) (UniProt Q16539); details: at 0.1 µM
# Mitogen-activated protein kinase 14 (Homo sapiens), sequence (Q16539 whole entry): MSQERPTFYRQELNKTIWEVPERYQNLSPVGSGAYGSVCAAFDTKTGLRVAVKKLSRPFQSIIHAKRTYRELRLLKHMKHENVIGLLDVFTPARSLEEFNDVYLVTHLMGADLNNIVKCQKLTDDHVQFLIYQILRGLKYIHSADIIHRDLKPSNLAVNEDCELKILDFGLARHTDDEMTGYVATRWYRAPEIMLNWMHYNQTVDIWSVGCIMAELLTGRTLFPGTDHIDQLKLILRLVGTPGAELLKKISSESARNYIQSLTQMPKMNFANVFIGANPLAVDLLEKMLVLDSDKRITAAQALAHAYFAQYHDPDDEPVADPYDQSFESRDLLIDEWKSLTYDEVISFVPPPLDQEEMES
# [5] = target: Mitogen-activated protein kinase 14 (Homo sapiens) (UniProt Q16539); details: at 1 µM
# [6] = target: Mitogen-activated protein kinase 11 (Homo sapiens) (UniProt Q15759); details: at 0.1 µM
# Mitogen-activated protein kinase 11 (Homo sapiens), sequence (Q15759 whole entry): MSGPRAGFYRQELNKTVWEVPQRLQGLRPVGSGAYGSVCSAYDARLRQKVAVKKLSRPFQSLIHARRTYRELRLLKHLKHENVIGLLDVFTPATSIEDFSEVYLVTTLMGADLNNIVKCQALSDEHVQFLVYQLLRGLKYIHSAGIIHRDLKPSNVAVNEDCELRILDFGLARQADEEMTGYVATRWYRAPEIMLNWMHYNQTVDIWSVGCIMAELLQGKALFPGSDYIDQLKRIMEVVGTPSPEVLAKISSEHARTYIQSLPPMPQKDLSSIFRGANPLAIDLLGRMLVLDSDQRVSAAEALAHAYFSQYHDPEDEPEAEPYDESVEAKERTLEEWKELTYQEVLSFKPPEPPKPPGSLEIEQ
# [7] = target: Mitogen-activated protein kinase 11 (Homo sapiens) (UniProt Q15759); details: at 1 µM
# [8] = target: T1, Mitogen-activated protein kinase 13 (Homo sapiens) (UniProt O15264); details: at 0.1 µM
# T1 sequence (whole entry): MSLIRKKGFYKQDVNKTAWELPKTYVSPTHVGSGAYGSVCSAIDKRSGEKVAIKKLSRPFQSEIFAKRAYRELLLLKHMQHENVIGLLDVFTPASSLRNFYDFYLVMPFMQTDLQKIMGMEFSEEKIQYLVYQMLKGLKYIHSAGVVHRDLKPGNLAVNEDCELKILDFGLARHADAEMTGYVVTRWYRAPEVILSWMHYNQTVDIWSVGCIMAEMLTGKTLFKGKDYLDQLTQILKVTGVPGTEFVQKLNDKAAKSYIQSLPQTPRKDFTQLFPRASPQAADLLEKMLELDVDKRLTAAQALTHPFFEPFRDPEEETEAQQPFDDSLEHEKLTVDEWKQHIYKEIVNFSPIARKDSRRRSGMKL
# [9] = target: T1, Mitogen-activated protein kinase 13 (Homo sapiens); details: at 1 µM
# [10] = target: T2, Mitogen-activated protein kinase 12 (Homo sapiens) (UniProt P53778); details: at 0.1 µM
# T2 sequence (whole entry): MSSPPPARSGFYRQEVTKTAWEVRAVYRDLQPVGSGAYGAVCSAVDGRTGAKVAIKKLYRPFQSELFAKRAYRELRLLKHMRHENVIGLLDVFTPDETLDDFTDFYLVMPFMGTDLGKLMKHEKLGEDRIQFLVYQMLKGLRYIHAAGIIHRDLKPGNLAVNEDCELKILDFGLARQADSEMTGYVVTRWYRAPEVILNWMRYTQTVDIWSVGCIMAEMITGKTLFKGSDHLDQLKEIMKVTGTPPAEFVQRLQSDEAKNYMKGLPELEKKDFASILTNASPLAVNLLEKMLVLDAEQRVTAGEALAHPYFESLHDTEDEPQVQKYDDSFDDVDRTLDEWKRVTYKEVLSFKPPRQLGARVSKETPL
# [11] = target: T2, Mitogen-activated protein kinase 12 (Homo sapiens); details: at 1 µM
# [12] = target: SRSF protein kinase 1 (Homo sapiens) (UniProt Q96SB4); details: at 0.1 µM
# SRSF protein kinase 1 (Homo sapiens), sequence (Q96SB4 whole entry, canonical isoform): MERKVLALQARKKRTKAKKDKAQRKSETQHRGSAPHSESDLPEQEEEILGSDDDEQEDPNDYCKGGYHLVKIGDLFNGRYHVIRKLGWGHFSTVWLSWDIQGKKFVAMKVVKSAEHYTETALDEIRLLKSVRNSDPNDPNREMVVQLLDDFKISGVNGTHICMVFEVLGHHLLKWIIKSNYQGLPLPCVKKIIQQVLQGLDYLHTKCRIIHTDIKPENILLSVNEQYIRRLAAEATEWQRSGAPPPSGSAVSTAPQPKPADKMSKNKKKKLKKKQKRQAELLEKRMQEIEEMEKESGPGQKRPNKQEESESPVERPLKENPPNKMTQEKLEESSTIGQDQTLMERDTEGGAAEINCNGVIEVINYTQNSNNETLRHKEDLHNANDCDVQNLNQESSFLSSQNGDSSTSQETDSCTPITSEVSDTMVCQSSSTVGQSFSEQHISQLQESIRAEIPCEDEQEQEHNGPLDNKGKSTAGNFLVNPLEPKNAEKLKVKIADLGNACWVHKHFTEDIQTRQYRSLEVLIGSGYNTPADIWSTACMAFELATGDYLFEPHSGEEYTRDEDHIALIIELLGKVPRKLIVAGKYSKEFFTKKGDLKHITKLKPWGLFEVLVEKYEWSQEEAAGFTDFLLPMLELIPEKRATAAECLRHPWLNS
# [13] = target: SRSF protein kinase 1 (Homo sapiens) (UniProt Q96SB4); details: at 1 µM
# [14] = target: Phosphatidylinositol 4,5-bisphosphate 3-kinase catalytic subunit alpha isoform (Homo sapiens) (UniProt P42336); details: at 0.1 µM
# Phosphatidylinositol 4,5-bisphosphate 3-kinase catalytic subunit alpha isoform (Homo sapiens), sequence (P42336 whole entry, canonical isoform): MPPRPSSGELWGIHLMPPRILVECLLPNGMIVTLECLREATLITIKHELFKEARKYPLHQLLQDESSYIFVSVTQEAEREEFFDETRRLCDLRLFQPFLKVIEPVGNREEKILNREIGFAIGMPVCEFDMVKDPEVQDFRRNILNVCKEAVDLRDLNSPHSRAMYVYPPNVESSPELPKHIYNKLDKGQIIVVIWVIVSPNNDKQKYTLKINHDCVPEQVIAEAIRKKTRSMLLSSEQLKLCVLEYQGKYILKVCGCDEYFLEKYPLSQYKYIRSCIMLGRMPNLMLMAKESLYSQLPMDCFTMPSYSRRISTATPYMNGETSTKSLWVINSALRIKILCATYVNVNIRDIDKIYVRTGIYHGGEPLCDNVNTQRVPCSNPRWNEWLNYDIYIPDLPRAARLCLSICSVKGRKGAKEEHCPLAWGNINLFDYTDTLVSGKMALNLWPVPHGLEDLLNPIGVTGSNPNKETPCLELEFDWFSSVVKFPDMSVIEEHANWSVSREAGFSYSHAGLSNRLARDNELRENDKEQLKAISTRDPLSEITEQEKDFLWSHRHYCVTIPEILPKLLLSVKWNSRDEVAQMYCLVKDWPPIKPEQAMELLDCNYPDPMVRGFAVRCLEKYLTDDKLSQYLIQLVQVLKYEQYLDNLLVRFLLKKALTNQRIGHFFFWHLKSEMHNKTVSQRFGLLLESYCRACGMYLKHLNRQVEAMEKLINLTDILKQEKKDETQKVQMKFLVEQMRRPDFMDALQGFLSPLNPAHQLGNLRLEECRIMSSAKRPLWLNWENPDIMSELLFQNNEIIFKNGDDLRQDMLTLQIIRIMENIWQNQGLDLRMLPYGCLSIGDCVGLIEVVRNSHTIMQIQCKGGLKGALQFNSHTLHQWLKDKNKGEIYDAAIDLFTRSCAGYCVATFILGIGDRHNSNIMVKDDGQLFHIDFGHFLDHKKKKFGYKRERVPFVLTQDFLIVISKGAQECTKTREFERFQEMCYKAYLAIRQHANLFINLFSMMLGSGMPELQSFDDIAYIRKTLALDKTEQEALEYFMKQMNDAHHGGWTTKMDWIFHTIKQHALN
# [15] = target: Phosphatidylinositol 4,5-bisphosphate 3-kinase catalytic subunit alpha isoform (Homo sapiens) (UniProt P42336); details: at 1 µM
# [16] = target: T3, Phosphatidylinositol 4,5-bisphosphate 3-kinase catalytic subunit delta isoform (Homo sapiens) (UniProt O00329); details: at 0.1 µM
# T3 sequence (whole entry): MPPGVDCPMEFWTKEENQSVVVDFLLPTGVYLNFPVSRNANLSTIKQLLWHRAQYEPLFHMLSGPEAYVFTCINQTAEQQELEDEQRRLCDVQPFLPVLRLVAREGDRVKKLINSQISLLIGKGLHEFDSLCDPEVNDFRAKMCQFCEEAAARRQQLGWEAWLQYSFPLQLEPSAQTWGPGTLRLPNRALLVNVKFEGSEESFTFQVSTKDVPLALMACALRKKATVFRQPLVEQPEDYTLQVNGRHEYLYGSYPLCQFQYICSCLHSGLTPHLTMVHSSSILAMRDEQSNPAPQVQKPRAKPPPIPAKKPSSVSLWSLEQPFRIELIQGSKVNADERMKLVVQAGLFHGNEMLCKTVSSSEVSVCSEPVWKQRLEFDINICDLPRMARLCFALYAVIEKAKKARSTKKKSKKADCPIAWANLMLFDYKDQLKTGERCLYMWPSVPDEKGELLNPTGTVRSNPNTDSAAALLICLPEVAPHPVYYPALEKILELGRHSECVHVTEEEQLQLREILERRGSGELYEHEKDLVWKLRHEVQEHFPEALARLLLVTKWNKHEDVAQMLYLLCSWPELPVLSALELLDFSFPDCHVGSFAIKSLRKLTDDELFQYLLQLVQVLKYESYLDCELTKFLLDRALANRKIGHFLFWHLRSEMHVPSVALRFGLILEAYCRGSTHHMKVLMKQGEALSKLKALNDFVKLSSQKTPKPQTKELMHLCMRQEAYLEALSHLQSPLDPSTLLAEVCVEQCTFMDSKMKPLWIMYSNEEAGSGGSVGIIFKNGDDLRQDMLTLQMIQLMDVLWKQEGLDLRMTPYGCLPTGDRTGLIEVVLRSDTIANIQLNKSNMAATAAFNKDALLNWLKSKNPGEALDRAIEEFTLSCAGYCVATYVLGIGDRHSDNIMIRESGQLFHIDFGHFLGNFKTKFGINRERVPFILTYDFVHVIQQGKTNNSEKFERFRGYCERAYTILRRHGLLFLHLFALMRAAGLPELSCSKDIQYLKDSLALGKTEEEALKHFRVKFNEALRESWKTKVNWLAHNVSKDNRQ
# [17] = target: T3, Phosphatidylinositol 4,5-bisphosphate 3-kinase catalytic subunit delta isoform (Homo sapiens); details: at 1 µM
# [18] = target: Phosphatidylinositol 4-kinase beta (Homo sapiens) (UniProt Q9UBF8); details: at 0.1 µM
# Phosphatidylinositol 4-kinase beta (Homo sapiens), sequence (Q9UBF8 2-816 limits assumed): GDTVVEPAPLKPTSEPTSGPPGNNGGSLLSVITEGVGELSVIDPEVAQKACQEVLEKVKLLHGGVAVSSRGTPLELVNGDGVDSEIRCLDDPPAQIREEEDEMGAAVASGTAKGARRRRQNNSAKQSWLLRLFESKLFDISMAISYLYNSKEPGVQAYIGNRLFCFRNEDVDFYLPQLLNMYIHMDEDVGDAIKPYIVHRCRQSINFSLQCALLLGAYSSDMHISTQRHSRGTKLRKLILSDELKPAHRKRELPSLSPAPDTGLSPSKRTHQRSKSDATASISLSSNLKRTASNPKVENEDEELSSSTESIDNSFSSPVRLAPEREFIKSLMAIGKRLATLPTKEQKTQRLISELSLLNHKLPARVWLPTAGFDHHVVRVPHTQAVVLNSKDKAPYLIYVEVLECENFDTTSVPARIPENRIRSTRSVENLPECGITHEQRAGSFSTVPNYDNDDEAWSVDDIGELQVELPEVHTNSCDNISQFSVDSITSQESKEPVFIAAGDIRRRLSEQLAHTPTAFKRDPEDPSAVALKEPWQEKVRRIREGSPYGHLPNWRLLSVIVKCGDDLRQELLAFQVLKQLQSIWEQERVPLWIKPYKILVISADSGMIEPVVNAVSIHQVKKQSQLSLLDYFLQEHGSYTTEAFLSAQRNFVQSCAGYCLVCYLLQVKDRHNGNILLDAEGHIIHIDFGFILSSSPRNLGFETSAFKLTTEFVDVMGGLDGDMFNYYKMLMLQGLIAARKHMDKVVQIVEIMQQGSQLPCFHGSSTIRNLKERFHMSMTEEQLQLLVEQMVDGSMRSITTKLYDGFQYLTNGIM
# [19] = target: Phosphatidylinositol 4-kinase beta (Homo sapiens) (UniProt Q9UBF8); details: at 1 µM
# [20] = target: Sphingosine kinase 1 (Homo sapiens) (UniProt Q9NYA1); details: at 0.1 µM;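 note: mean percent inhibition of SPHK1 activity, measured within the GSK PKIS screening panel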
# Sphingosine kinase 1 (Homo sapiens), sequence (Q9NYA1 whole entry): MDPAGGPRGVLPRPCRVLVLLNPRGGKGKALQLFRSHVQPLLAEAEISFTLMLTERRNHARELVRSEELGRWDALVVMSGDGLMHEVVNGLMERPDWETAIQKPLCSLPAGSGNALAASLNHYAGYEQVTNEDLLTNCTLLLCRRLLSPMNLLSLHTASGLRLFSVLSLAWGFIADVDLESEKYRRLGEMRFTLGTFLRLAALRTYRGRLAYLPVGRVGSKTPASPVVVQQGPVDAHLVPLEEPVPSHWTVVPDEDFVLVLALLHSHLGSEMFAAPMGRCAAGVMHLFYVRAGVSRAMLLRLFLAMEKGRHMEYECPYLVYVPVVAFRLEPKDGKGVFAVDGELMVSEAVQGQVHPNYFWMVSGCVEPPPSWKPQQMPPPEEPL
# Mitogen-activated protein kinase 3 (Homo sapiens), sequence (P27361 whole entry): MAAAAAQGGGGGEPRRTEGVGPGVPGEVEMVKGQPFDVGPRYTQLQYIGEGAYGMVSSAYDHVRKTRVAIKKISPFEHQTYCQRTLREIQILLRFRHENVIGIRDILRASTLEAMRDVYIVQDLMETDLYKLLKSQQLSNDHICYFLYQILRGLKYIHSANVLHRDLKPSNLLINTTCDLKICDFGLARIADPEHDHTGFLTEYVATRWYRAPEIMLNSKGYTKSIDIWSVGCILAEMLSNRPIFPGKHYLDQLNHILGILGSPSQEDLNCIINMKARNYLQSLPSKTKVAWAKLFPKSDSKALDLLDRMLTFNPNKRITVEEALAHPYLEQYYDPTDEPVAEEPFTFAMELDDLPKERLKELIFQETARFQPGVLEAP
# SRSF protein kinase 3 (Homo sapiens), sequence (Q9UPE1 whole entry): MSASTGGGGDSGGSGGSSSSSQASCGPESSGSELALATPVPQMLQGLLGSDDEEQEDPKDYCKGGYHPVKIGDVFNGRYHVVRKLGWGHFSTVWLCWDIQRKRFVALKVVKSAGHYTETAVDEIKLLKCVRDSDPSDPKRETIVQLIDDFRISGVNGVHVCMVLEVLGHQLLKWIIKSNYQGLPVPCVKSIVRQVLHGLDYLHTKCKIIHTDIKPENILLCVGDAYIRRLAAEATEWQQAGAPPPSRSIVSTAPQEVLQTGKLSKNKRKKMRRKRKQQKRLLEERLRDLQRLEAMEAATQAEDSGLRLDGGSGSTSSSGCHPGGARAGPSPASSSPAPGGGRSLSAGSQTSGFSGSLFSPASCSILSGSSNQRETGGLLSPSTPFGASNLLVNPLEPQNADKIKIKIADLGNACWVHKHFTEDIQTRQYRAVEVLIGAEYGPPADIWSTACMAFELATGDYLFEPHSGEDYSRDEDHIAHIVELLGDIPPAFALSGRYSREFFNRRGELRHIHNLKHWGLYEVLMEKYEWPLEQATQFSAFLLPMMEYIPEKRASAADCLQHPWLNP
Compound,inhibition [1] [%],inhibition [2] [%],inhibition [3] [%],inhibition [4] [%],inhibition [5] [%],inhibition [6] [%],inhibition [7] [%],inhibition [8] [%],inhibition [9] [%],inhibition [10] [%],inhibition [11] [%],inhibition [12] [%],inhibition [13] [%],inhibition [14] [%],inhibition [15] [%],inhibition [16] [%],inhibition [17] [%],inhibition [18] [%],inhibition [19] [%],inhibition [20] [%]
COC(=O)c1cncc(/C=C/c2c(C)cc(O)cc2C)c1,3.36,1.31,1.48,1.5,5.57,0.99,3.92,1.59,4.29,-1.81,1.22,0.45,2.47,2.59,2.56,3.23,2.23,2.65,0.11,2.52
Nc1nccc(C#Cc2cncnc2Nc2ccc(OCc3cccc(F)c3)c(Cl)c2)n1,1.04,0.77,-0.42,2.98,7.42,0.46,4.43,1.14,4.65,0.02,3.22,-1.73,-2.48,2.82,4.72,1.22,4.71,-2.78,-0.63,-2.09
NS(=O)(=O)c1cccc(Nc2cc(-c3ccc(F)cc3)n[nH]2)c1,3.77,-0.26,3.28,1.56,7.1,1.06,5.29,2.2,2.89,-0.78,1.49,-1.05,3.13,1.31,3.66,-0.13,0.5,2.18,0.88,0.58
Cc1ccc2c(c1)/C(=N/Nc1ccc(S(N)(=O)=O)cc1)C(=O)N2,1.36,-0.75,-2.57,1.29,5.27,3.1,6.52,-0.85,0.5,0.27,-0.05,-2.83,-5.98,-1.13,8.11,1.23,2.01,6.34,1.81,-1.11
COc1ccc(-c2nn3ncccc3c2-c2ccnc(Nc3cccc(C(F)(F)F)c3)n2)cc1,1.1,-2.11,-1.47,15,57.8,7.58,24.7,2.68,1.86,2.04,2.35,-2.17,-1.48,2.28,2.8,-0.05,2.34,4.99,-1.04,0.03
CC(C)c1ccc(Nc2nccc(-c3cnn4ncccc34)n2)cc1,3,-1.04,0.7,-1.86,28.2,2.54,5.44,1.62,5.42,-0.84,4.14,-1.68,-0.8,1.41,4.52,2.45,6.78,2.86,3.34,4.11
Cc1ccc(C(=O)NC2CC2)cc1-c1ccc2[nH]ncc2c1,-2.12,2.03,-0.89,3.93,52.8,4.23,28.2,-4.94,-5.34,-3.26,-1.96,-0.04,1.22,-3.9,-3.53,-1.94,-0.26,4.33,-2.52,-0.6
CN1CCN(C(=O)c2ccc(NC(=O)Nc3ccc(N(C)c4ccnc(Nc5ccc(CS(C)(=O)=O)cc5)n4)cc3)cc2)CC1,4.83,-0.32,-1.14,3.65,4.32,3.2,3.23,1.15,1.91,1.54,2.72,-1.98,-1.99,3.38,2.56,1.78,4.04,0.19,1.27,0
COC(=O)c1ccc2c(c1)C(=Cc1cc(Br)c(O)c(Br)c1)C(=O)N2,5.46,3.56,-0.06,5.88,7.6,2.64,4.68,3.43,5.81,4.05,7.78,-4.19,-1.41,20.2,71.1,-9.64,-7.81,43.6,87.4,1.25
Cc1nc(-c2ccccc2)n2nc(NCCCN3CCOCC3)ncc12,1.02,-0.13,-0.34,3.9,3.71,1.59,2.11,1.83,1.77,1.57,2.42,-2.28,-2.05,1.91,1.2,-0.22,0.85,4.37,0.1,0.59
O=S(=O)(CCOCc1ccc(-c2ccc3ncnc(Nc4ccc(OCc5cccc(F)c5)c(Cl)c4)c3c2)o1)c1ccccc1,1.69,-0.89,1.24,0.07,0.7,-0.78,-0.75,1.66,1.53,1.14,4.2,-2.76,-1.54,1.05,12.9,0.99,10.1,0.56,0.4,1.08
[O-][S+]1CCN(Cc2ccc(-c3ccc4ncnc(Nc5ccc(OCc6ccccc6)c(Cl)c5)c4c3)o2)CC1,2.24,-1.59,0.03,16.9,20.8,1.98,5.76,1.28,0.19,0.47,1.59,-1.34,-2.79,1.57,0.92,0.92,2.1,-2.13,-0.85,1.88
CN(C)C(=O)O[C@H]1CN[C@H](C#Cc2cc3ncnc(Nc4ccc(OCc5cccc(F)c5)c(Cl)c4)c3s2)C1,3.14,0.23,-1.8,1.35,7,0.51,1.53,-0.2,2.51,0.18,1.22,-0.93,-1.25,1.47,31.7,1.7,17.4,4.95,-3.29,0.36
CCn1c(-c2nonc2N)nc2ccc(F)cc21,7.45,-2.41,-1.12,5.24,8.37,7.69,9.2,2.3,6.26,3.81,3.36,-1.22,2.61,4.99,4.15,3.09,2.96,-0.18,6.29,0.88
C[C@@H](Oc1cc(-n2cnc3ccc(OC[C@@H](O)CO)cc32)sc1C(N)=O)c1ccccc1Cl,-2.21,-1.72,0.27,2.66,3.54,-1.66,1.86,-3.13,-2.7,-0.19,-1.21,-0.36,-1.3,-0.06,13.4,1.99,34.9,3.09,-1.09,-2.33
COc1cc(Nc2nccc(-c3cnn4ncccc34)n2)cc(OC)c1,9.37,-0.86,-1.27,2.59,10.3,2.14,10.7,1.49,12.1,1.04,5.11,-0.28,4.85,2.19,20.5,6.1,35,-0.41,14.9,0
CC(C)c1ccc2c(c1)NC(=O)/C2=N/Nc1ccc(S(N)(=O)=O)cc1,-0.93,-0.91,-3.87,0.75,-0.04,-1.84,3.37,-0.12,-0.88,0.48,0.63,-0.89,-0.94,0.32,1.8,0.64,0.71,0.05,0.24,0
